Values joined by “and” are separate entries in the source; they are usually repeats but may differ in a detail not shown here. Identical values can stand only once. Inconclusive results are not listed. More than one record can exist for a structure, and the calls need not agree. Active and inactive are the calls of the source. How the source made its calls, unless noted: active means hit-call score of the fitted dose curve at least 0.9, where 1 is the maximum; inactive means score below 0.9.
Tests used:
[1] = target: Oxysterols receptor LXR-beta (Homo sapiens) (UniProt P55055); assay: ATG_LXRb_TRANS: Attagene TRANS-FACTORIAL HepG2 Assay for human Liver X Receptor beta (LXRb) (AID 2282981; active means hit-call score of the fitted dose curve at least 0.9, where 1 is the maximum); settings: HepG2 Attagene TRANS GAL4-LXRb reporter, mRNA
How it was run: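 Measures induction of a Gal4-driven reporter transcript in HepG2 cells expressing an exogenous LXRb-Gal4 fusion. Cells are exposed to compound for 24 h before RNA isolation and RT-PCR with capillary electrophoresis detection.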

[2] = target: Hepatocyte nuclear factor 4-alpha (Homo sapiens) (UniProt P41235); assay: ATG_HNF4a_TRANS: Attagene TRANS-FACTORIAL HepG2 Assay for human Hepatocyte Nuclear Factor 4 alpha (HNF4a) (AID 2282982; active means hit-call score of the fitted dose curve at least 0.9, where 1 is the maximum); settings: HepG2 HNF4a transactivation reporter, mRNA readout
How it was run: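 In this trans-factorial format, a chimeric HNF4a-GAL4 fusion drives a GAL4-UAS reporter in transfected HepG2 liver cells. After 24 h treatment, reporter mRNA induction is measured by RT-PCR with capillary electrophoresis, relative to DMSO.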

[3] = ATG_M_06_TRANS: Attagene TRANS-FACTORIAL HepG2 Assay for M06 Transcription Factor (Internal Marker) (AID 2282983; active means hit-call score of the fitted dose curve at least 0.9, where 1 is the maximum); settings: HepG2 Attagene TRANS M06 internal marker reporter
How it was run: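 Background-control reporter readout: after 24 h chemical exposure of transiently transfected HepG2 (GAL4-UAS reporter units), mRNA quantified by RT-PCR with fluorescent labeling and capillary electrophoresis. Gain-of-signal fitting against DMSO baseline.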

[4] = ATG_M_32_TRANS: Attagene TRANS-FACTORIAL HepG2 Assay for M32 Transcription Factor (Internal Marker) (AID 2282984; active means hit-call score of the fitted dose curve at least 0.9, where 1 is the maximum;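 further: transcript level of a background control reporter unit measured by RT-PCR and capillary electrophoresis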); settings: HepG2 Attagene TRANS M32 internal marker reporter
How it was run: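 After 24 h dosing of transfected HepG2 cells, total RNA was reverse-transcribed, reporter sequences PCR-amplified, 6-FAM labelled by primer extension and HpaI-digested before capillary electrophoresis. Signal increase over DMSO was fitted.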

[5] = target: Nuclear receptor subfamily 4 group A member 2 (Homo sapiens) (UniProt P43354); assay: ATG_NURR1_TRANS: Attagene TRANS-FACTORIAL HepG2 Assay for human Nuclear Receptor Related Protein 1 (NURR1) (AID 2282985; active means hit-call score of the fitted dose curve at least 0.9, where 1 is the maximum); settings: HepG2 Attagene TRANS reporter, mRNA readout
How it was run: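 Chimeric NR-Gal4 fusion activity measured in HepG2 after 24 h treatment. Reporter transcripts detected by RT-PCR and capillary electrophoresis fluorescence; positive-direction curve fitting against DMSO.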

[6] = target: Transcriptional activator Myb (Homo sapiens) (UniProt P10242); assay: ATG_Myb_CIS: Attagene CIS-FACTORIAL HepG2 Assay for human Myeloblastosis (Myb) Proto-Oncogene Transcription Factor (AID 2282986); settings: HepG2 Attagene CIS-FACTORIAL Myb reporter transcription; actives raise or lower the signal
How it was run: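 Fluorescence signals from capillary electrophoresis of RT-PCR-amplified reporter cDNA give the read-out. Cells: HepG2 transfected with multiple cis-regulated reporter units. Exposure lasts 24 hours; DMSO defines baseline for gain or loss of signal.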

[7] = target: Nuclear respiratory factor 1 (Homo sapiens) (UniProt Q16656); assay: ATG_NRF1_CIS: Attagene CIS-FACTORIAL HepG2 Assay for human Nuclear Respiratory Factor 1 (NRF1) Orphan Gene (AID 2282987); settings: HepG2 NRF1 cis-element reporter, Attagene multiplex; actives raise or lower the signal
How it was run: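 Transcriptional reporter readout, one component of a 52-endpoint multiplexed HepG2 panel. Exposure 24 h; mRNA detected via RT-PCR and fluorescent capillary electrophoresis; fitting in both directions against DMSO.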

[8] = ATG_NFI_CIS: Attagene CIS-FACTORIAL HepG2 Assay for human Nuclear Factor I (NFI) (AID 2282989); settings: HepG2 cis-regulatory reporter, NFI response element transcription; actives raise or lower the signal
How it was run: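 Endogenous TF activity in HepG2 cells transiently transfected with cis-element-driven multiplexed reporter units, read 24 h after dosing. Reporter mRNA quantified by RT-PCR, 6-FAM labelling, HpaI digestion and capillary electrophoresis; bidirectional fit versus DMSO.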

[9] = target: Myc proto-oncogene protein (Homo sapiens) (UniProt P01106); assay: ATG_Myc_CIS: Attagene CIS-FACTORIAL HepG2 Assay for human Myelocytomatosis (Myc) Proto-Oncogene Transcription Factor (AID 2282990); settings: HepG2, Attagene cis-reporter transcription factor activity; actives raise or lower the signal
How it was run: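 DMSO-normalised, bidirectionally fitted reporter mRNA signal. HepG2 cells transfected with cis reporter constructs, treated 24 h; transcripts detected by RT-PCR, 6-FAM primer extension and CE.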

[10] = ATG_NF_kB_CIS: Attagene CIS-FACTORIAL HepG2 Assay for human Nuclear Factor Kappa B (NF-kB) (AID 2282991); settings: HepG2 Attagene cis-factorial NF-kB reporter mRNA; actives raise or lower the signal
How it was run: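 HepG2, transient multi-reporter transfection, cis promoter elements (endogenous TFs). 24 h exposure. Total RNA → RT → PCR → 6-FAM label → HpaI → CE. Gain/loss vs DMSO.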

[11] = ATG_NRF2_ARE_CIS: Attagene CIS-FACTORIAL HepG2 Assay for human Nuclear Factor Erythroid 2 Related Factor 2 (NFR2) response to Antioxidant Response Elements (ARE) (AID 2282992); settings: HepG2 Attagene ARE/NRF2 reporter, transcription factor activity; actives raise or lower the signal;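 on AC50: reporter mRNA level measured by RT-PCR and capillary electrophoresis fluorescence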
How it was run: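 Readout: reporter mRNA quantified by RT-PCR plus FAM-labelled primer extension, HpaI digestion and capillary electrophoresis, 24 h after dosing transfected HepG2 cells. Gain or loss of signal is fitted bidirectionally against DMSO baseline.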

[12] = ATG_Oct_MLP_CIS: Attagene CIS-FACTORIAL HepG2 Assay for human Octamer-Binding Transcription Factor (Oct) (AID 2282993); settings: HepG2 Attagene cis-factorial Oct reporter, mRNA; actives raise or lower the signal
How it was run: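 HepG2 cells transiently transfected with cis-element-driven reporter transcription units (endogenous TF activity); 24 h compound exposure. Reporter mRNA quantified by RT-PCR, 6-FAM labelling, HpaI digestion and capillary electrophoresis; bidirectional fit versus DMSO baseline.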

[13] = target: Cellular tumor antigen p53 (Homo sapiens) (UniProt P04637); assay: ATG_p53_CIS: Attagene CIS-FACTORIAL HepG2 Assay for human p53 Transcription Factor (AID 2282994); settings: HepG2 p53 cis-element reporter, Attagene mRNA; actives raise or lower the signal
How it was run: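 Read-out: reporter mRNA by RT-PCR plus capillary electrophoresis with fluorescence detection. Human HepG2 liver cells carried transfected multi-reporter cis-element constructs, dosed 24 h. Gain or loss of signal fitted bidirectionally against DMSO control.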

[14] = target: human Peroxisome Proliferator-activated Receptor alpha (PPARa), PPARA (gene 5465) (UniProt Q07869); assay: ATG_PPARa_TRANS: Attagene TRANS-FACTORIAL HepG2 Assay for human Peroxisome Proliferator-activated Receptor alpha (PPARa) (AID 2283001; active means hit-call score of the fitted dose curve at least 0.9, where 1 is the maximum)
How it was run: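 Cells (HepG2) are transfected with multiple reporter transcription units, exposed to chemical for 24 h, then total RNA is reverse-transcribed and amplified. Labelled products are quantified by capillary electrophoresis; induction is referenced to DMSO.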

[15] = target: Oxysterols receptor LXR-alpha (Homo sapiens) (UniProt Q13133); assay: ATG_LXRa_TRANS: Attagene TRANS-FACTORIAL HepG2 Assay for human Liver X Receptor alpha (LXRa) (AID 2282980; active means hit-call score of the fitted dose curve at least 0.9, where 1 is the maximum); settings: HepG2 Attagene TRANS reporter, LXRa transactivation
How it was run: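 Chemical-induced reporter mRNA measured by RT-PCR with fluorescent labelling and capillary electrophoresis after 24 h dosing of transiently transfected HepG2 cells expressing exogenous NR-Gal4 chimeras; increases scored against DMSO baseline.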

Nuclear receptor subfamily 4 group A member 2 (Homo sapiens), sequence (P43354 whole entry, looked up, the tested form may be a part): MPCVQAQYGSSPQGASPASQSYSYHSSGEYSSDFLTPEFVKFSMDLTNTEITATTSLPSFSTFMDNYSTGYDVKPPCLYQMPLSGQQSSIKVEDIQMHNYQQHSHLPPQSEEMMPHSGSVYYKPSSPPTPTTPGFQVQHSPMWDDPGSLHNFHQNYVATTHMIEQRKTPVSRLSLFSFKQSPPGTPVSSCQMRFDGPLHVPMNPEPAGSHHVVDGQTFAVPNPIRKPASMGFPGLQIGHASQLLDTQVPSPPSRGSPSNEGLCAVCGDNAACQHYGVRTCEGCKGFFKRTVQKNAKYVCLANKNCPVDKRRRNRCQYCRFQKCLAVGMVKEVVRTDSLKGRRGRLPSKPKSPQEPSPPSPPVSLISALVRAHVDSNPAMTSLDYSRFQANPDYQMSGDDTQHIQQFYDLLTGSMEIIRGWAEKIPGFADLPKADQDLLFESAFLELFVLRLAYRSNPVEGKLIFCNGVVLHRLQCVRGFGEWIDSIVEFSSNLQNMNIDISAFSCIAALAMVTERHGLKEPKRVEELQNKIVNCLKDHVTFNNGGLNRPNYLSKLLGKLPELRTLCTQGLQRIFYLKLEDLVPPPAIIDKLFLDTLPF
Nuclear respiratory factor 1 (Homo sapiens), sequence (Q16656 whole entry, looked up): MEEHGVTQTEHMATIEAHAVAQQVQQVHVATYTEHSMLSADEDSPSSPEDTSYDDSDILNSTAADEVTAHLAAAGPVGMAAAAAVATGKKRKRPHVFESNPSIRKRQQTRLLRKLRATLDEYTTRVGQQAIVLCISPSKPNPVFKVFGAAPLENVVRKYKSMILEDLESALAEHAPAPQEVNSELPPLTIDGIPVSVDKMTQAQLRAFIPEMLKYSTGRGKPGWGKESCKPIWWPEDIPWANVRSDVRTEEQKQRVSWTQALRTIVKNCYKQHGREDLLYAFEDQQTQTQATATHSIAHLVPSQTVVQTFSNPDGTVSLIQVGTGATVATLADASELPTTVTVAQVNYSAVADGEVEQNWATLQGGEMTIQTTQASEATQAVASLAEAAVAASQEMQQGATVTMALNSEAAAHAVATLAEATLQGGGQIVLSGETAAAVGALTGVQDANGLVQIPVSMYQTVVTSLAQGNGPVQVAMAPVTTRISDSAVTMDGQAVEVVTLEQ
Myc proto-oncogene protein (Homo sapiens), sequence (P01106 whole entry, looked up): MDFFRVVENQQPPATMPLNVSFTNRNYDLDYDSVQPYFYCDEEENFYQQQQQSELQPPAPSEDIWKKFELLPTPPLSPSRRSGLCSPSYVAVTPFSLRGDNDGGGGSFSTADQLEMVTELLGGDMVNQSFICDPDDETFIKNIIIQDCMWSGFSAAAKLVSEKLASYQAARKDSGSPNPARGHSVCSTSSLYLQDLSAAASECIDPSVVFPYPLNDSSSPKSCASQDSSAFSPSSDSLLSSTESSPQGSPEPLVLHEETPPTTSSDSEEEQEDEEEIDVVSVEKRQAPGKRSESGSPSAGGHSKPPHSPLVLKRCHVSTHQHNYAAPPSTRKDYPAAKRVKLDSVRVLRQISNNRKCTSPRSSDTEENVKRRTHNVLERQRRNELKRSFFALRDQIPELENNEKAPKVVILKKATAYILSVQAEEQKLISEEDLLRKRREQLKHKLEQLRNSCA
Oxysterols receptor LXR-alpha (Homo sapiens), sequence (Q13133 whole entry, looked up, the tested form may be a part): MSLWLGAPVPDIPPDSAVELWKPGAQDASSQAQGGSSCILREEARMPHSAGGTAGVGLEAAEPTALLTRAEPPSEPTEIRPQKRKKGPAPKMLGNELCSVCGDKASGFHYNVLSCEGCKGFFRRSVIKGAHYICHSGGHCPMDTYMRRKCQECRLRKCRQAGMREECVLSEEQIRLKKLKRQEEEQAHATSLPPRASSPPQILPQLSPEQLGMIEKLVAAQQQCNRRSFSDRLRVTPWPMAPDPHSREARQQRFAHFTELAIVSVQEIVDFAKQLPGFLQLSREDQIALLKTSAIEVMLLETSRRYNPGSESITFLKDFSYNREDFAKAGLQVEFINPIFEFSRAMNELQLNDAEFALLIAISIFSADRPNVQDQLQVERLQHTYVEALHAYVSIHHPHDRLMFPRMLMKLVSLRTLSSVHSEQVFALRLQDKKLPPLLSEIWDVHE
human Peroxisome Proliferator-activated Receptor alpha (PPARa), PPARA (gene 5465), sequence (Q07869 whole entry, looked up): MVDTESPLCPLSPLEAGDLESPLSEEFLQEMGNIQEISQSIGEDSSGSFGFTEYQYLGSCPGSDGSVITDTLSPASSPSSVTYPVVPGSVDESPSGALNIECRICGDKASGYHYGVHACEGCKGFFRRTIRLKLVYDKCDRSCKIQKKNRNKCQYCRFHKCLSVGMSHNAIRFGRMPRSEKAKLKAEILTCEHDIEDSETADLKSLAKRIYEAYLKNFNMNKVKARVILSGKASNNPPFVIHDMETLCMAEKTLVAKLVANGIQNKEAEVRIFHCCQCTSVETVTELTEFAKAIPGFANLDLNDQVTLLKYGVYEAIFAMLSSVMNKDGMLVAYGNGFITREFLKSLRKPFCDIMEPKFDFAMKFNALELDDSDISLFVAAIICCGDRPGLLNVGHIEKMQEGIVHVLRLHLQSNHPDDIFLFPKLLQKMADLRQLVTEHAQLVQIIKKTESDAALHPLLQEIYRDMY
Transcriptional activator Myb (Homo sapiens), sequence (P10242 whole entry, looked up): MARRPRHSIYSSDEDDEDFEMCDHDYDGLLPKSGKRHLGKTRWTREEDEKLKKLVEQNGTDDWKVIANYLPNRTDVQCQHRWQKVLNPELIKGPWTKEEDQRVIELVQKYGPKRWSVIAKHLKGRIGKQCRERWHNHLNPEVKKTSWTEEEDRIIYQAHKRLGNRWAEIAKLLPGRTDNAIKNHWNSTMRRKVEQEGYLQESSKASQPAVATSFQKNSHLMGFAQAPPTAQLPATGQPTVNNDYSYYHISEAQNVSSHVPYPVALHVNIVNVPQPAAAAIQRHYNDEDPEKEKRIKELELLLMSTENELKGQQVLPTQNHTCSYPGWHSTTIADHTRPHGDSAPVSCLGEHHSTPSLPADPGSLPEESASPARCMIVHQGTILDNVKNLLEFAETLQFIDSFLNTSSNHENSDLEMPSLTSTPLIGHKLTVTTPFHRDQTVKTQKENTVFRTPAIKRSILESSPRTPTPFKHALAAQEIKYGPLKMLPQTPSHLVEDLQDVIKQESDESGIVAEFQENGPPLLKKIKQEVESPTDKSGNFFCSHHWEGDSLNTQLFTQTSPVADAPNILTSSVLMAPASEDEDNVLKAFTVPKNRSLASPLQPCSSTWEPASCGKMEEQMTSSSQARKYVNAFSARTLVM
Cellular tumor antigen p53 (Homo sapiens), sequence (P04637 whole entry, looked up): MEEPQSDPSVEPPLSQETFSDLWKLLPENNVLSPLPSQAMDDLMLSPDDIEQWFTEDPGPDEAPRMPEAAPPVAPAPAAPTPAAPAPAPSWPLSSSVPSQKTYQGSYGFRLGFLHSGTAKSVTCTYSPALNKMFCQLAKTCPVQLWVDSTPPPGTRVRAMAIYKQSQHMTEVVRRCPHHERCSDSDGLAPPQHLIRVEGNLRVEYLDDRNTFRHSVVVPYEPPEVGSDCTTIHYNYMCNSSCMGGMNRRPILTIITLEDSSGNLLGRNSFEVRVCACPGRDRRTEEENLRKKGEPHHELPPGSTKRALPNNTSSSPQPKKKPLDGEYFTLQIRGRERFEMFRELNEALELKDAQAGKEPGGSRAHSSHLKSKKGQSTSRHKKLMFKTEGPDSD
Hepatocyte nuclear factor 4-alpha (Homo sapiens), sequence (P41235 whole entry, looked up, the tested form may be a part): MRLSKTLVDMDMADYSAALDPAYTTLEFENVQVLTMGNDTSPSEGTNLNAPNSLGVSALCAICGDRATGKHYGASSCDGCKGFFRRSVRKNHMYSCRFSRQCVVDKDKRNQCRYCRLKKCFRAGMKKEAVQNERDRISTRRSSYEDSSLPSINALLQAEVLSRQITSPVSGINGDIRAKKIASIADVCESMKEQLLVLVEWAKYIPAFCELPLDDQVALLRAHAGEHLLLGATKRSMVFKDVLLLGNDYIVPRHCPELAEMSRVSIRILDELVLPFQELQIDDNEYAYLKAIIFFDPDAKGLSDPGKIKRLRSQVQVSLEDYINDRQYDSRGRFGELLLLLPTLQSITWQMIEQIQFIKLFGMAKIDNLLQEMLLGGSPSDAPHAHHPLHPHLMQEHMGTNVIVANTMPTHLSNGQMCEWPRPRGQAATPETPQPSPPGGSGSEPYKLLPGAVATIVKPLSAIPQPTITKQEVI
Oxysterols receptor LXR-beta (Homo sapiens), sequence (P55055 whole entry, looked up, the tested form may be a part): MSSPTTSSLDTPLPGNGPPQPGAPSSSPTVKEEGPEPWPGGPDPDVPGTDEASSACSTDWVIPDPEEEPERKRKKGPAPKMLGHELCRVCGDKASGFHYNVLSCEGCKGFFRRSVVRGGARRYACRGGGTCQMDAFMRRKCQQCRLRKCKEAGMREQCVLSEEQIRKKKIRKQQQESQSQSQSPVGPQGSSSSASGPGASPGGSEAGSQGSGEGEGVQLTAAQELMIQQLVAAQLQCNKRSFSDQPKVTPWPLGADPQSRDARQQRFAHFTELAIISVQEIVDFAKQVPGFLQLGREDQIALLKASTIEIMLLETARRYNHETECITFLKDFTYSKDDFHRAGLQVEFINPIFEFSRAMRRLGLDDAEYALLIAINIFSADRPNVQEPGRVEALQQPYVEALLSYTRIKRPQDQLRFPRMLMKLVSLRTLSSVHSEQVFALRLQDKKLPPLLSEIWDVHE

CCCCCCCCCCCC[N+](C)(C)CCCCCCCCCCCC
outcome [1]: inactive | AC50 [2]: 58.1 µM (active) | outcome [3]: inactive | outcome [4]: inactive | outcome [5]: inactive | outcome [6]: inactive | outcome [7]: inactive | outcome [8]: inactive | AC50 [9]: 100 µM (active) | outcome [10]: inactive | AC50 [11]: 10.4 µM (active) | AC50 [12]: 5.23 µM (active) | AC50 [13]: 10.4 µM (active) | outcome [14]: inactive

Cc1cc(=O)oc2cc(O)ccc12
outcome [15]: inactive | outcome [4]: inactive | outcome [5]: inactive | outcome [6]: inactive | outcome [7]: inactive | outcome [8]: inactive | outcome [9]: inactive | outcome [10]: inactive | outcome [12]: inactive | outcome [13]: inactive

CCCCCCCCC1CCC(=O)O1 (configuration not stated)
outcome [15]: inactive | outcome [3]: inactive | outcome [4]: inactive | outcome [6]: inactive | outcome [7]: inactive | outcome [8]: inactive | outcome [10]: inactive | outcome [11]: inactive | outcome [12]: inactive | outcome [13]: inactive | outcome [14]: inactive

Cc1ccccc1C(OCCN(C)C)c1ccccc1 (configuration not stated)
outcome [15]: inactive | outcome [4]: inactive | outcome [5]: inactive | outcome [6]: inactive | outcome [7]: inactive | outcome [8]: inactive | outcome [9]: inactive | outcome [10]: inactive | AC50 [12]: 119 µM (active) | outcome [12]: inactive | AC50 [13]: 52.6 µM (active) and 88.3 µM (active) | outcome [14]: inactive

— PubChem BioAssay (EPA / NIEHS)
